# PKM2 activator – PKM2 (human) enzyme activation. 0.34% of 260,000 active. AID 1631. purified PKM2, Kinase-Glo ATP luminescence, activation; response scale: 0% is enzyme alone, no compound. Potency, µM (doses to about 57.5 µM), for inactives: top-dose activation, most hits filed as activators. P14618; active means well fitted activation curve with a large enough effect; inconclusive means small, poorly fitted or top-dose-only effect; inactive means no such curve, though single readings can be large or run the other way; further: potency means the concentration at half of the fitted maximal effect; nearly all actives have a fitted effect of over 55% in size
#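 Kinase-Glo luminescence reports ATP generated from ADP (0.1 mM) and PEP (0.5 mM) by purified hPK-M2 after 1 h at room temperature, pH 7.2 imidazole buffer; intermediate enzyme activity allows detecting inhibitors and activators.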
# Six1-Eya2 inh – Six1/Eya2 interaction inhibition. Q15475+O00167. activity change, % (test concentration not listed). AlphaScreen GST-Six1/His-Eya2 binding, biochemical; stronger effect = lower value. 0.56% of 360,000 active
# Target sequence (O00167 whole entry, looked up): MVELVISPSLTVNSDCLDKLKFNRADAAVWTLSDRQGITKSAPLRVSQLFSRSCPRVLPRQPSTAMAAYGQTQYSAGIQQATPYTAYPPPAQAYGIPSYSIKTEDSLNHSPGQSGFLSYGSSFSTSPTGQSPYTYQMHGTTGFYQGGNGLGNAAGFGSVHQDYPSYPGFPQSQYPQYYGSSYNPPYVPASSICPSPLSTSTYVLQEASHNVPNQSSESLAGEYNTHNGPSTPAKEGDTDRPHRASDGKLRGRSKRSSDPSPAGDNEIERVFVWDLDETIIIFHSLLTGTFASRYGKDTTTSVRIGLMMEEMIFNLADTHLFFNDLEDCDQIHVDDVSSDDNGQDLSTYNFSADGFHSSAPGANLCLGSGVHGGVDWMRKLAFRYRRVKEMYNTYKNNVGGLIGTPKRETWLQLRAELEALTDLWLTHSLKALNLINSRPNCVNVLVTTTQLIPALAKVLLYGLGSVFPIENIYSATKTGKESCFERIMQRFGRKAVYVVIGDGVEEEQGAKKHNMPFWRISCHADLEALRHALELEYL
# Target sequence (Q15475 whole entry, looked up): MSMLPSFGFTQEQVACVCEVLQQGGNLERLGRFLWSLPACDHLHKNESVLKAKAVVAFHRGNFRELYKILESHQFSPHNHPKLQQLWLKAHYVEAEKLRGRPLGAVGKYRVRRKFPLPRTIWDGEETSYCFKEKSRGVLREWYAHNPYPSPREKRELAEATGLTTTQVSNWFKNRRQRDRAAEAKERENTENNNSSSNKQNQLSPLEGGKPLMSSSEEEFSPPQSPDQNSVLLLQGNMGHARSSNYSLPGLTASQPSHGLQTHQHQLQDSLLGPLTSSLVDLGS
#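 Homogeneous AlphaScreen proximity assay pairing GST-Six1 with His-tagged Eya2 (added as 5X mix: 250 nM and 500 nM) in 50 mM Tris pH 8.0, 300 mM NaCl, 1 mM TCEP. Glutathione donor and nickel acceptor beads; 1 h, 37 °C, dark.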
# MBNL1-CUG inh – blocks human MBNL1 binding to CUG repeat RNA; Q9NR56; TR-FRET MBNL1-His/biotin-(CUG)12 binding, 665/545 ratio; Potency, µM (series often up to 57.5 µM), for inactives: at the highest dose activity change, negative = inhibition, actives largely listed as inhibitors; 0.036% of 280,000 active; active means well fitted inhibition curve with a large enough effect in the signal ratio, with a control signal flat, not every such curve was filed as active; inconclusive means small, poorly fitted or top-dose-only effect, or effect the other way, or a change in a side signal; inactive means no such curve, though single readings can be large or run the other way; the % refers to the signal ratio; further: potency means the concentration at half of the fitted maximal effect
#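 Ratiometric TR-FRET (665 over 545 nm, excitation 340 nm) tracks disruption of MBNL1-His/biotin-(CUG)12 complex after 60 min at room temperature, with compounds at 92 nM to 58 uM final.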
# CtBP-E1A blk – CtBP/E1A binding inhibition. 0.49% of 340,000 active. AlphaScreen GST-E1A/His-CtBP binding, 1536-well; stronger effect = lower value. activity change, % (concentration not given with the values)
#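 Protein mix (5X: 125 nM each GST-E1A, His-CtBP) was incubated with pinned compound 2 h at 37 deg C in dark, in 50 mM Tris pH 8.0 buffer with 300 mM NaCl. Glutathione donor and nickel acceptor beads followed; AlphaScreen signal read after 1 h.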
# Starred values were filed as active, the others as inactive; ? = inconclusive; · = no result shown; ! = not active in a repeat; [ ] = dose if it differs, or a comment. Only some compounds are listed: those with a hit (about 0.93% of all), similar ones and a draw of the others. Unless noted, no stated cut-off is given here; in the data, active means activity change below about -65%; inconclusive means mostly about -30% to -63%; inactive means weaker than that. On the % scale 0 is the no-effect control and ±100 the full control effect.
SMILES,PKM2 activator,Six1-Eya2 inh,MBNL1-CUG inh,CtBP-E1A blk
COc1cccc(-n2c(SCC(=O)NCCC3=CCCCC3)nc3n[nH]c(C)c3c2=N)c1,0%,-79*,-1%,-70*
COc1cc2c(C#N)c(N3CCCC3)nc(N)c2c(N)n1,27%,-22,?,-73*!
CC1(C(=O)Nc2nccs2)CCN1C(=O)CC(c1ccccc1)c1ccccc1 (configuration not stated),·,2,·,-4
NC1=NN=C(N2N=C(c3ccccc3)CC2(O)C(F)(F)F)n2ncnc2C1 (configuration not stated),-45%,?,22%,-70*
COc1cc(NC(=O)c2cccs2)c(OC)cc1NC(=O)CCC(=O)Nc1ccc(C)cc1,·,?,-2%,?
Cc1[nH]nc2nc(SCC(=O)NCC3CCCO3)n(-c3ccc(Br)cc3)c(=N)c12 (configuration not stated),?,-65*,-7%,?
CC(=O)Nc1ccccc1NS(=O)(=O)c1ccccc1[N+](=O)[O-],40µM*,1,-19%,-1
NC(Cc1ccccc1)c1csc(Nc2ccc(C(=O)NCCO)cc2)n1 (configuration not stated),·,-16,·,-9
O=C1c2cccc(NCCNCCO)c2C(=O)c2cccc(NCCNCCO)c21,·,-71*,·,-7
Cc1ccc(NC2=C/C(=N\S(=O)(=O)c3cccs3)c3ccccc3C2=O)c(C)c1,-6%,-84*,?,-85*
c1ccc(N2CCN(c3nc(-c4ccccn4)nc4ccccc34)CC2)cc1,0%,-67*,14%,-71*
O=[N+]([O-])c1ccc2nc(SCc3cn4ccccc4n3)[nH]c2c1,5%,2,16%,5
O=C(CN1CCOCC1)N/N=C/c1ccco1,9%,-5,11%,-5
C/C(=N\OCC(=O)N/N=C/c1ccccc1O)c1cccs1,-4%,?,-1%,-67*
O=C(Nn1cnnc1)C(c1ccccc1)c1ccccc1,32µM*,-1,0%,3
Cc1ccc(N/N=C(/Sc2nnnn2-c2ccccc2)C(=O)c2ccccc2)cc1,-4%,-78*,·,?
CC(C)C(C(=O)O)N1C(=O)/C(=C/C=C/c2ccco2)SC1=S (configuration not stated),9%,-69*,?,6
COC(=O)C1=C(C)N(Cc2ccccc2)C(=NCc2ccc(OC)cc2)N[C@H]1c1ccc(Br)cc1,-3%,·,-16%,·
Nc1ccc2nc(-c3ccccn3)[nH]c2c1,-38%,-75*,?,-70*
CN(C)c1ccc(N=Nc2ccccc2C(=O)OCC(=O)Nc2ccccc2C(F)(F)F)cc1,0%,-71*,?,-29
Cc1ccc2ccc3cccnc3c2n1,·,?,·,-90*
Cc1c(C(=O)/C=C/c2ccccc2F)c2cc(O)ccc2n1C,·,5,·,4
Nc1c(S(=O)(=O)c2ccccc2)c2nc3ccccc3nc2n1/N=C/c1cccc(O)c1,0%,-75*,-1%,-84*
CCN(CC)C(=O)C1=C(C)N(Cc2ccc(OC)cc2)C(=O)C(CC(=O)NCCN2CCOCC2)C1 (configuration not stated),·,-17,·,6
O=C1NC[C@H](CCCCN2C[C@H](Cc3ccccc3)N(Cc3ccccc3)C(=O)C2=O)N(CCc2ccccc2)C1=O,·,10,·,1
SMILES,PKM2 activator,Six1-Eya2 inh,MBNL1-CUG inh,CtBP-E1A blk
C/C(=N\OCC(=O)N/N=C/c1ccccc1)c1cccs1,2%,2,4%,4
COc1cccc(-c2cccc(-c3nc(C(=O)NCc4ccc(Oc5ccccc5)cc4)cc4c3[C@H](CCO)N(S(=O)C(C)(C)C)C4)c2)c1 (some centres not stated),·,-6,·,-21
Cc1cc(C)n2c(Nc3c(C)cccc3C)c(-c3ccccn3)nc2n1,·,-90*,·,?
COc1cccc(NC(=O)c2cccs2)c1,-1%,4,4%,6
Nc1c(S(=O)(=O)c2ccccc2)c2nc3ccccc3nc2n1C1CC1,7%,-16,·,0
Cc1nnc2sc(SCc3ccccc3Cl)nn2c1=O,7.1µM*,13,-3%,-3
CCC/C=C(\CCC)C(NC(=O)C(C)(C)C)c1ccc(C(=O)OC)cc1 (configuration not stated),0%,·,·,·
CC1=NN(c2ccc(C(F)(F)F)cn2)C(=O)C1,1%,-68*,-4%,?
COc1ccc(/C=N/Nc2cc(C)nc(-n3nc(C)cc3C)n2)cc1,3%,-28,2%,-17
CCOC(=O)c1c(NC(=O)CCc2ccc(CC)o2)sc(C)c1C,?,12,5%,9
Cc1cccc(C)c1NC(=O)CSc1nnc(-c2ccco2)c(-c2ccco2)n1,11µM*,-67*,?,-26
O=C(CC1c2ccccc2C=C(c2ccsc2)N1c1ccc(-c2cccnc2)cc1)C1CC1 (configuration not stated),·,13,·,19
Cc1ccc(S(=O)(=O)N2CCN(C(=O)NCc3ccc(F)cc3)CC2)c(C)c1,·,-2,-8%,-1
NC(=O)N/N=C\c1cc(Br)ccc1O,0%,-18,34%,0
CCc1nc2c(OCC(N)=O)cccn2c1N(C)C(=O)C(C)C,·,-1,·,-4
O=C(CSc1cccc2cccnc12)Nc1cc(C(=O)O)cc(C(=O)O)c1,-1%[11.5 µM],?,?,-83*
O=C(N/N=C/c1cc(Br)c(O)c(Br)c1O)c1cccnc1,·,-91*,?,·
CCOC1(OCC)OC(c2ccccc2)=C(C#N)C(C=Cc2ccccc2)C1(OCC)OCC (configuration not stated),·,2,·,0
Cc1ccc(C(=O)Nc2nc(-c3ccccn3)cs2)o1,9%,-93*,·,?
Oc1cccc2ccc(Nc3ccccn3)nc12,-4%,-91*,3%,-100*
O=C(Nc1nc2ccccc2[nH]1)c1ccc(Cl)c(S(=O)(=O)N2CCCC2)c1,-7%,?,-1%,-73*
CCOC(=O)CN1C(=O)S/C(=C/c2ccc(N3CCCCC3)o2)C1=O,-2%,-2,9%,-1
O=C(O)c1ccccc1NS(=O)(=O)c1cccc(-n2sc3ccccc3c2=O)c1,2.5µM*,-6,2%,-14
COCCNS(=O)(=O)c1ccc2c(c1)C(=NO)c1cc(S(=O)(=O)NCCOC)ccc1-2,10µM*,-4,?,-9
N#C/C(N=Nc1ccccc1O)=N\Nc1ccccc1O,·,-70*,·,-82*
SMILES,PKM2 activator,Six1-Eya2 inh,MBNL1-CUG inh,CtBP-E1A blk
Cn1c(-c2ccccc2)cnc1N,0%,?,-13%,?
O=C(N/N=C/c1cc(Br)ccc1O)c1ccncc1,-2%,-93*,?,-94*
C[C@@H]1CN([C@H](C)CO)S(=O)(=O)c2ccc(C3=CCCCC3)cc2O[C@H]1CN(C)C(=O)Cc1cccnc1,·,-1,·,4
Cc1csc(SCC(=O)Nc2nccs2)n1,·,-6,·,-2
CCOC(=O)Nc1ccc2c(c1)C(=NO)c1ccccc1-2,·,-14,·,-5
Cc1ccccc1NC(=S)c1nc2ccccc2[nH]1,-2%,-90*,15%,-84*

# Screens as filed in PubChem BioAssay.
